# Rows were chosen to be rich in hits. Some 19% of all compounds tested hit in one or more screens of this group.
# MCF10A rerep – DNA re-replication induction in MCF 10a cells; MCF 10A DNA re-replication, Hoechst nuclear intensity, 48 h; Potency, µM (series often up to 46.1 µM), for the others: at the top dose activity, positive = re-replication, most hits filed as activators; hit rate 2.9% among 350,000; AID 624296; note: potency is the fitted concentration of half-maximal effect; % of control where 0% means no effect; nearly all actives have a fitted effect of over 50% in size
# IL1B secr inh – inflammasome signaling inhibition, IL-1 beta readout. THP-1 LPS/ATP IL-1B secretion, AlphaLISA, 16 h; stronger effect = lower value. activity change, % at 57.5 µM. hit rate 4.7% among 360,000. AID 743279; in the data active = activity change below about -50%; inconclusive = mostly about -30% to -49%; note: % is set by controls: 0 for no effect and ±100 for the full control effect
#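 Secreted IL-1B measured by AlphaLISA bead assay after 16 h compound exposure of THP-1 cells; compounds (final up to 57.5 uM) added 1 h before LPS (250 ng/mL) and ATP (1.25 mM) stimulation; lower signal means less secretion.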
# SW480 rereplic – DNA re-replication induction in SW480 cells | hit rate 1.8% among 340,000 | AID 624297 | SW480 DNA re-replication, Hoechst DNA content imaging, 48 h | Potency, µM (highest dose often 46.1 µM), inactives show top-dose re-replication activation, actives largely listed as activators; note: potency is the fitted concentration of half-maximal effect; % of control where 0% means no effect; nearly all actives have a fitted effect of over 55% in size
#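 Quantitative HTS format with DMSO vehicle controls; 48 hr drug incubation at 37 C, then 40 min Hoechst staining and scanning imager measurement at 405 nm excitation.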
# BCR signal inh – blocks chronic active B-cell receptor signaling; ABC-DLBCL IkBa-CBG/CBR reporter, luminescence ratio, 4 h; Potency, µM (top dose mostly 46.1 µM), without a hit: top-dose activity change, negative = inhibition, hits mostly inhibitors; hit rate 0.05% among 340,000; AID 493014; active = well fitted inhibition curve with a large enough effect in the signal ratio, with a control signal flat, not every such curve was filed as active; inconclusive = small, poorly fitted or top-dose-only effect, or effect the other way, or a change in a side signal; the % refers to the signal ratio;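 note: potency is the fitted concentration of half-maximal effect; plate controls were basal doxycycline-induced cells for no effect and cells given 10 µM MG132 for full effect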
#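 Doxycycline induced both beetle luciferases in TMD8 lymphoma cells; IKK-driven degradation limits the IkappaBalpha-fused green signal, while red luminescence normalises for cell number and nonspecific effects. Compounds tested up to 46 uM, 4 hrs.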
# DT40 TDP1 no CPT – qHTS for Inhibitors of human tyrosyl-DNA phosphodiesterase 1 (TDP1): qHTS in cells in absence of CPT | AID 686978, 2013 | DT40 Tdp1-/- hTDP1 cells, no CPT, ATP luminescence, 48 h | Potency, µM (highest dose often 46.2 µM), for inactives: at the highest dose activity change, negative = growth inhibition, actives largely listed as inhibitors | hit rate 15% among 420,000; note: potency is the fitted concentration of half-maximal effect; % is set by controls: 0 for no effect and ±100 for the full control effect; nearly all actives have a fitted effect of over 55% in size
#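 Chicken DT40 Tdp1-/- cells complemented with human TDP1, screened without camptothecin (DMSO vehicle only), 400 cells/well. Compounds pin-transferred, cells incubated at 37 °C for at least 48 hr. Growth read as ATP-dependent luminescence (CellTiter-Glo, 30 min at RT).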
# TDP1 cell CPT – growth inhibition of DT40 Tdp1-/-;hTDP1 cells with camptothecin (screen for TDP1 inhibitors). Potency, µM (titrated, usually from 46.2 µM), without a hit: at the highest dose activity change, negative = growth inhibition, hits mostly inhibitors. chicken DT40 Tdp1-/-;hTDP1 cells + 20 nM CPT, ATP luminescence, 48 h. AID 686979. hit rate 12% among 420,000; note: potency is the fitted concentration of half-maximal effect; % is set by controls: 0 for no effect and ±100 for the full control effect; nearly all actives have a fitted effect of over 55% in size
#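 Chicken DT40 Tdp1-/- cells stably complemented with human TDP1 were seeded at 400 cells/well in medium containing 20 nM camptothecin, exposed to pin-transferred compounds, and grown at 37 °C for at least 48 hr. Viability was read as ATP luminescence.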
# The depositor's hits bear a star; ? = inconclusive; . = no result given; [ ] = another dose, or the depositor's remark. Unless noted, calls come from the whole dose curve; as a rule, active = well fitted curve in the direction sought with a large enough effect; inconclusive = small, poorly fitted or top-dose-only effect, or another doubt; inactive = no such curve, though single readings can be large; an effect the other way counts as inactive or inconclusive.
SMILES,MCF10A rerep,IL1B secr inh,SW480 rereplic,BCR signal inh,DT40 TDP1 no CPT,TDP1 cell CPT
O=Cc1c(C(=O)O)n(Cc2ccccc2F)c2ccccc12,-3%,60,9%,4%,-4%,-26%
CCOc1ccccc1-n1c(O)c(C=NCCCn2ccnc2)c(=O)[nH]c1=O,0%,21,-12%,11%,1%,2%
COc1ccc2c(c1O)-c1c(OC)c(OC)cc3c1[C@@H](C2)N(C)CC3,.,.,.,.,-4%,-17%
COc1ccccc1NC(=O)N(Cc1ccco1)C1CCN(C(C)=O)CC1,.,.,.,-3%,?,-25%
COC(=O)C1=C(c2ccccc2)C[C@@H]2CC[C@H]1N2C(=O)NCCS(C)=O (some centres not stated),11%,48,0%,.,12%,7%
COc1ccc(C(c2nnnn2-c2ccc3c(c2)OCCO3)N2CCC3(CC2)C(=O)NCN3c2ccccc2)cc1 (configuration not stated),.,-5,.,.,26µM*,?
CN1C(=O)C(=Cc2coc3ccccc3c2=O)C(=O)N(C)C1=O,?,-7,-12%,-6%,23µM*,?
CCC(c1nnnn1-c1ccc2c(c1)OCCO2)N1CCC2(CC1)C(=O)NCN2c1ccccc1 (configuration not stated),.,-18,.,.,18µM*,18µM*
O=c1[nH]c(=S)n(-c2ccccc2)c(O)c1/C=N/N1CCOCC1,-3%,2,-3%,0%,20%,-4%
COc1ccc(N/N=C/c2c(O)n(-c3ccc(C)c(C)c3)c(=O)[nH]c2=O)cc1,?,-6,-10%,1%,29µM*,?
Oc1ccc(C(=C(Cl)Cl)c2ccc(O)cc2)cc1,.,.,.,-1%,.,.
COC(=O)C1=C(c2cc3ccccc3s2)C[C@@H]2CC[C@H]1N2C(=O)N1CCC(O)CC1,20%,10,1%,.,23µM*,15µM*
COc1ccc(-c2oc3cc(OC)ccc3c(=O)c2O)cc1,.,.,.,.,12µM*,12µM*
COC(=O)C1=C(c2cc3ccccc3s2)C[C@@H]2CC[C@H]1N2C(=O)NC1CCCCC1,21µM*,-14,?,.,?,18µM*
O=C(COc1ccc(Cl)cc1)N(c1ccccc1Cl)C1CN2CCC1CC2 (configuration not stated),?,-75*,17%,-2%,16µM*,23µM*
Clc1cccc(/C=N\Nc2nccs2)c1,5.8µM*,2,-2%,?,4.6µM*,15µM*
CCOC(=O)c1c(C)[nH]c(C)c1C(=O)C(Cc1ccccc1)N(C)C (configuration not stated),?,2,?,?,?,?
Cc1ccc2c(c1)[C@H]1[C@H](CO2)[C@H](c2ccccc2)[C@]2(C)C(=O)N(CC3CCCO3)CC(=O)N12 (some centres not stated),-4%,-10,?,-1%,?,3%
N#Cc1cn(C2OC(CO)C(O)C2O)c2ncnc(N)c12 (configuration not stated),19%,-108*,12%,.,0.015µM*,0.015µM*
CO[C@H]1[C@@H](O)C[C@H](O[C@H]2[C@@H](O)C[C@H](O[C@H]3[C@@H](O)C[C@H](O[C@H]4CC[C@@]5(C)[C@H](CC[C@@H]6[C@@H]5C[C@@H](O)[C@]5(C)[C@@H](C7=CC(=O)OC7)CC[C@]65O)C4)O[C@@H]3C)O[C@@H]2C)O[C@@H]1C,.,.,.,.,0.38µM*,0.53µM*
CCNC(=O)[C@H]1O[C@@H](n2cnc3c(N)ncnc32)[C@H](O)[C@@H]1O,-40%,19,-34%,?,-1%,-7%
O=c1c2ccccc2nc(-c2ccco2)n1-c1ccccc1,19%,-11,-3%,?,?,?
S=C(SSC(=S)N1CCCCC1)N1CCCCC1,.,.,.,.,0.94µM*,0.75µM*
COC1=CC(=O)O[C@@H](/C=C/c2ccccc2)C1,-15%,-24,-54%,?,-12%,-5%
COc1cccc(C(=O)C2CCCN(Cc3ccccn3)C2)c1 (configuration not stated),-2%,0,1%,-4%,?,-1%

# Source: PubChem
